TLR4 MyD88 comp: blocks binding of human TLR4 to MyD88 | O00206+Q99836 | HeLa CL3-4 TLR4/MyD88 BLA complementation, FRET ratio | inhibition, % at 8.4 µM | AID 861 | 0.18% of 200,000 active; in the data active = inhibition above about 25%;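 also: 0% = vehicle and 100% = reference inhibitor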
LANA-H2B inh: blocks KSHV LANA binding to histone H2A/H2B. Q9QR71. cell-free LANA-H2A/H2B peptide, fluorescence polarization. inhibition, % (test concentration not listed). 0.6% of 320,000 active; in the data active = inhibition mostly above about 10%, no sharp cut-off; inactive = mostly below about 6.7%
HTR2A ag: activates the mouse 5-HT2A serotonin receptor | P35363 | CHO-K1 mHTR2A beta-arrestin complementation, luminescence; percent of 30 µM serotonin response | activation, % at 7.6 µM | 0.66% of 360,000 active | AID 624169;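 active = activation above a run cutoff, the mean activation of all tested compounds plus 3 SD, cut at about 14% in these data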;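 also: 0% = plate median of compound wells and 100% = 30 µM serotonin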
NOD2-RIPK2 inh: NOD2-RIPK2 protein interaction inhibition. CHO BLA complementation NOD2-RIPK2, CCF4 ratio. 0.38% of 360,000 active. inhibition, % at 4.98 µM; in the data active = inhibition above about 21%;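 also: 0% = vehicle only and 100% = reference blocker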
Target sequence (O43353 whole entry, looked up): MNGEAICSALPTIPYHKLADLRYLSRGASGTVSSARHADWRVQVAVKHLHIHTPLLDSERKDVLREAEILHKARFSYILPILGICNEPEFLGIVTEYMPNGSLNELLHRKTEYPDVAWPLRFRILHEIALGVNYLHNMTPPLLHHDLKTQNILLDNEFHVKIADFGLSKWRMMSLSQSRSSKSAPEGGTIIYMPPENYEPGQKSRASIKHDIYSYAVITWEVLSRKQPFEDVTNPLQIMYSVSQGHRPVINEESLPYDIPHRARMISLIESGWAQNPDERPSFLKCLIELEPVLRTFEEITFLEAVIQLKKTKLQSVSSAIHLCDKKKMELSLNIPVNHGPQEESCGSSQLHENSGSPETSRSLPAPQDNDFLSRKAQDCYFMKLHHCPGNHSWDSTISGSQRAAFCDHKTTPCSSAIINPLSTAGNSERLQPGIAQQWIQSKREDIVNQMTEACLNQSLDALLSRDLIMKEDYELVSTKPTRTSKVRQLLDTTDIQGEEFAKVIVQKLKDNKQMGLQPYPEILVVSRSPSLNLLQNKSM
TLR9-MyD88 block: inhibitors of human TLR9-MyD88 binding; Q9NR96+Q99836; CHO BLA complementation TLR9-MyD88, CCF4 FRET ratio; inhibition, % at 4.98 µM; 0.21% of 340,000 active; AID 504734;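 active = inhibition above the mean over all tested compounds plus 3 SD, cut at about 21% in these data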;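 also: 0% = DMSO only wells and 100% = clavulanate BLA inhibitor control wells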
Rtt109 Vps75: C. albicans Rtt109 histone acetyltransferase inhibition; Q5AAJ8; purified Rtt109/Vps75, ThioGlo CoA-SH fluorescence, 4 h; inhibition, % at 34.9 µM; 0.16% of 330,000 active; AID 540336;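 active = inhibition of at least 50% in every replicate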
TLR4 MyD88 cnf: TLR4-MyD88 interaction inhibition confirmed. shares compounds with TLR4 MyD88 comp. HeLa CL3-4 BLA complementation, CCF4 FRET ratio. inhibition, % at 8.4 µM. 50% of 350 active;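 active = mean inhibition across three repeat runs above about 25% carried over from the earlier screen, limit read from the data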;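 also: plate controls were DMSO only for no effect and clavulanic acid blocking BLA at full dose for full effect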
BLA inhibitor ct: beta-lactamase inhibition flagged in TLR4-MyD88 counter-screen; shares compounds with TLR4 MyD88 comp; AID 1237; inhibition, % at 8.4 µM; 63% of 350 active; HeLa BLA reporter, CCF4 FRET ratio;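 active = mean inhibition over three repeats above about 26% taken from the earlier screen, limit read from the data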;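 also: HeLa cells stably expressing beta-lactamase reporter as counterscreen for TLR4-MyD88 inhibitors; 0% = DMSO and 100% = clavulanic acid full inhibition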
TLR9-MyD88 cf: confirmation of human TLR9-MyD88 binding inhibitors | shares compounds with TLR9-MyD88 block | CHO TLR9/MyD88 BLA complementation, CCF4 FRET ratio | inhibition, % at 4.98 µM | 51% of 680 active | AID 540250;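 active = mean inhibition across three repeats above about 21% taken from the earlier screen, limit read from the data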;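 also: blue over green emission ratio reports constitutive TLR9 MyD88 association via BLA complementation; 0% = DMSO vehicle wells and 100% = clavulanate BLA inhibitor wells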
BLA counter-1: counter-screen for TLR9-MyD88 inhibitors: non-selective beta-lactamase inhibitors; shares compounds with TLR9-MyD88 block; CHO-BLA cells, CCF4 FRET ratio, BLA reporter; 7% of 680 active; inhibition, % at 4.98 µM;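 active = mean inhibition above a 50% cutoff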;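 also: counterscreen of TLR9-MyD88 hits on CMV-driven BLA in CHO-K1 cells; 0% = DMSO alone and 100% = clavulanate blocking BLA; higher means less blue over green ratio so more BLA blockade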
TLR9 CHO cytotox: CHO cell toxicity counter-screen for TLR9-MyD88 inhibitors | shares compounds with TLR9-MyD88 block | TLR9-MyD88 CHO cells cytotoxicity, luminescence | inhibition, % at 4.98 µM | 39% of 680 active; in the data active = inhibition above about 11%
NOD2 RIPK2 conf: NOD2-RIPK2 interaction inhibition confirmed; shares compounds with NOD2-RIPK2 inh; CHO cells, NOD2-RIPK2 BLA complementation, CCF4 FRET; inhibition, % at 4.98 µM; 70% of 1,200 active; AID 624370;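 active = mean inhibition across replicates above a set limit taken from the earlier primary screen, cut at about 21% in these data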;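 also: 0% = DMSO-only wells and the high end = clavulanate BLA-blocked wells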
BLA counter-2: counter-screen for NOD2-RIPK2 interaction inhibitors: BLA reporter; inhibition, % at 4.98 µM; CHO BLA reporter, CCF4 FRET ratio, counterscreen; 57% of 1,200 active; shares compounds with NOD2-RIPK2 inh; AID 624371;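 active = mean inhibition above the low-control mean inhibition plus three low-control SD, cut at about 11% in these data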;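 also: 0% = DMSO only wells and 100% = clavulanate high control wells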
* marks the source's active call; other numbers are inactive results; x = no result shown. In the library only some 1.8% were active in any assay of this set; here they are far more common.

SMILES	TLR4 MyD88 comp	LANA-H2B inh	HTR2A ag	NOD2-RIPK2 inh	TLR9-MyD88 block	Rtt109 Vps75	TLR4 MyD88 cnf	BLA inhibitor ct	TLR9-MyD88 cf	BLA counter-1	TLR9 CHO cytotox	NOD2 RIPK2 conf	BLA counter-2
COc1cc2nc(/C=C/c3ccc(N(C)C)cc3)sc2cc1SC	64.1*	7.1	3.2	41.0*	31.8*	-2.5	65.0*	95.8*	53.0*	59.4*	1.1	77.7*	82.1*
CC(C)(C)c1ccc(C(=O)Nc2cccc3c(=O)[nH][nH]c(=O)c23)cc1	28.7*	2.7	2.6	50.0*	35.0*	x	28.0*	50.7*	17.6	21.6	2.7	42.0*	48.1*
CCN1C(=O)N[C@@H](c2cccc(C(F)(F)F)c2)[C@@H](C(=O)OC)[C@H]1C	x	-3.7	-5.1	-10.5	0.7	-14.0	x	x	x	x	x	x	x
O=S(=O)(c1cccs1)N1CCN(CC(O)COC2CCCc3ccccc32)CC1 (stereo unspecified)	1.4	-4.0	-2.2	-1.4	1.0	8.1	x	x	x	x	x	x	x
Cc1ccccc1-c1cc2nc(Oc3ccc4c(c3)OCO4)n(C)c(=O)c2s1	x	x	5.5	-10.3	x	x	x	x	x	x	x	x	x
CCC1CCCCN1CCCNC(=O)c1ccc2c(c1)c(C)c(C)n2C (stereo unspecified)	x	-1.0	-11.5	0.7	7.7	6.5	x	x	x	x	x	x	x
CC1(C(=O)NS(=O)(=O)c2ccc(Cl)cc2)CCN1C(=O)C1(c2ccc(Cl)cc2)CCC1 (stereo unspecified)	x	x	3.4	0.3	x	x	x	x	x	x	x	x	x
CCOC1=C2[C@@H](CN(S(=O)(=O)c3ccccc3)[C@H]2c2ccccc2)[C@H]2C(=O)N(c3ccccc3)C(=O)[C@H]2C1	x	x	-4.1	-12.8	x	x	x	x	x	x	x	x	x
CCOC(=O)c1ccc(NC(=O)Cn2ncc(Cl)c(Cl)c2=O)cc1	27.4*	-1.5	1.8	51.8*	26.7*	-4.8	37.4*	11.0	24.4*	14.6	98.9*	65.5*	14.4*
Cc1c(Nc2cc(Cl)c3nonc3c2[N+](=O)[O-])c(=O)n(-c2ccccc2)n1C	37.9*	x	-8.9	84.5*	50.3*	15.6	28.9*	1.9	47.7*	6.7	97.6*	56.4*	30.7*
O=C1C(=Cc2cccs2)Oc2ccccc21	x	x	0.3	-4.3	0.8	5.2	x	x	x	x	x	x	x
CCN1CCN(c2ccc(S(=O)(=O)N3CCCCC3)cc2NC(=O)/C=C/c2ccc([N+](=O)[O-])cc2)CC1	x	3.5	-12.3	-0.2	-2.2	4.4	x	x	x	x	x	x	x
O=S(=O)(c1ccc(Br)c2nsnc12)N1CCOCC1	56.5*	-5.2	5.9	56.1*	27.5*	5.0	54.2*	75.8*	14.2	8.6	13.6*	54.1*	20.1*
COCCN1C(=O)N(c2cccc(OC)c2)C(=O)C1CC(=O)Nc1cccc(F)c1 (stereo unspecified)	x	2.2	-2.4	4.5	-5.7	0.8	x	x	x	x	x	x	x
Cc1ccc(NC(=O)Cn2nc(C(=O)O)c3ccccc3c2=O)cc1S(=O)(=O)N1CCOCC1	x	4.1	-1.5	-2.3	-5.7	10.3	x	x	x	x	x	x	x
O=C(OCCN1C(=O)c2cccc3c(N4CCOCC4)ccc(c23)C1=O)c1ccccc1Cl	41.1*	27.4*	-1.6	53.5*	39.9*	-10.1	46.2*	64.7*	x	x	x	54.0*	59.7*
CCCC(=O)N(CCN1CCOCC1)c1nc2c(F)cc(F)cc2s1	x	2.8	0.6	7.2	5.8	-6.9	x	x	x	x	x	x	x
C=CCN1C(=O)c2cccc3c(N4CCCCC4)ccc(c23)C1=O	50.7*	3.0	4.0	22.4*	8.2	3.1	36.3*	60.7*	x	x	x	61.0*	63.7*
Cc1ccc(C(=O)OCn2ncc(Cl)c(Cl)c2=O)cc1	54.5*	6.6	-3.8	66.2*	29.7*	17.3	62.4*	17.8	27.1*	26.0	98.4*	85.0*	7.8
O=C1c2cccc3c(N4CCCCC4)ccc(c23)C(=O)N1c1cccc(O)c1	50.4*	9.2	5.2	53.8*	42.0*	-4.0	35.0*	55.1*	34.6*	33.2	10.6*	61.2*	67.9*
CC1(C)CC(=O)C2=C(C1)OC1=C(C(=O)CC(C)(C)C1)C2c1ccc(O)cc1O	33.5*	-5.4	0.4	66.8*	14.7	-5.1	24.4	-7.5	x	x	x	78.6*	-1.6
COc1ccc(C(=O)c2sc3nc(C)cc(-c4cccs4)c3c2N)cc1	34.5*	x	0.5	63.8*	56.4*	-3.5	13.7	19.7	45.3*	46.0	2.0	36.5*	71.3*
CCc1nc2c(OCc3ccccc3C(=O)OC)cccn2c1N(C)C(=O)Nc1ccccc1OC	x	x	-1.8	-9.2	x	x	x	x	x	x	x	x	x
Cc1ccc(S(=O)(=O)N2CCN(C(=O)CC(C)n3cncn3)CC2)cc1 (stereo unspecified)	x	0.9	-4.3	7.2	7.7	-1.9	x	x	x	x	x	x	x
COCCNC(=O)C1(C)CCCN(C(=O)CCc2ccccc2)C1 (stereo unspecified)	x	x	-3.3	10.2	x	x	x	x	x	x	x	x	x
CCOC(=O)Cn1cnc2c(cnn2-c2ccc(OC)cc2)c1=O	x	-1.4	3.3	-4.8	-3.5	0.7	x	x	x	x	x	x	x
O=C1NC[C@@H](CCCCN2CCN(CCC3CCCCC3)C(=O)C2=O)N(CCC2CCCCC2)C1=O	x	x	-1.3	1.3	x	x	x	x	x	x	x	x	x
O=[N+]([O-])c1ccc(-c2nc(-c3cccs3)c(-c3cccs3)[nH]2)cc1	28.0*	2.3	-7.5	32.9*	30.5*	-4.3	23.2	48.8*	17.4	20.0	3.6	36.0*	37.2*

Bioassay records deposited in PubChem by several laboratories.
